Test results as given in PubChem BioAssay AID1063 (University of Pittsburgh Molecular Library Screening Center, 2008).
The campaign covered roughly 200,000 compounds. About 18,000 (9%) were called active. Rule as the data show it: active = inhibition above about 50%; inactive = the rest. The list comes from a sample in which actives are over-represented; it also holds similar structures and randomly drawn compounds.

Assay: antileishmanial activity against promastigotes – primary screen (AID 1063);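 also: promastigotes grown with compound for 44 hours at 28 °C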
Details: Leishmania major promastigotes, resazurin fluorescence viability; at 10 µM; active compounds read high

Row | Compound | inhibition
1 | COc1cc(C(=O)Nc2cc(C(F)(F)F)ccc2-n2cncn2)cc(OC)c1OC | 15.4% (inactive)
2 | CCc1c(SCCC(=O)O)nc2ccccc2c1C | -1.78% (inactive)
3 | COC(=O)c1cc(S(=O)(=O)NC2CCN(Cc3ccccc3)CC2)cn1C | 79.3% (active)
4 | CCOC(=O)Cc1csc(NC(=O)Nc2ccccc2)n1 | 0.22% (inactive)
5 | Cc1c(CN2CCC(CO)(CCOc3ccccc3)CC2)[nH]c2ccc(Cl)cc12 | 100% (active)
6 | CCOc1ccc(Nc2nc(Cl)nc(N3CCN(c4ccc(OC)cc4)CC3)n2)cc1 | 53% (active)
7 | COCc1c(N)c(C)nc(Cl)c1C#N | 3.91% (inactive)
8 | CN(C)c1ccc(/C=N/NC(=O)C(O)c2ccc(Br)cc2)cc1 (stereo not given) | 4.17% (inactive)
9 | C=CCN(C(=O)c1cc(C)cc(C)c1)C1(C(=O)Nc2ccccc2)CCN(C(C)C)CC1 | 6.23% (inactive)
10 | COc1ccccc1N1CCN(/N=C\C(Br)=C\c2ccccc2)CC1 | -5.39% (inactive)
11 | COc1ccc(-c2nn(C)c(=O)c3ccccc23)cc1NC(=O)COc1ccccc1 | 8.76% (inactive)
12 | Cc1ccc(Oc2cc(NC(=O)CCCn3nc(C)c([N+](=O)[O-])c3C)cc([N+](=O)[O-])c2)cc1 | 98.4% (active)
13 | COc1ccc2nc(Nc3nc4ccc(NC(C)=O)cc4s3)sc2c1 | 6.91% (inactive)
14 | COc1cccc2sc(N(CCCN(C)C)C(=O)C(c3ccccc3)c3ccccc3)nc12 | 94.5% (active)
15 | O=C(c1cncc(Br)c1)N1CCN(c2ccc([N+](=O)[O-])cc2)CC1 | 57.2% (active)
16 | CCOC(=O)C1=C(C)N=C2c3ccccc3C(=O)C2C1c1ccc(Br)cc1 (stereo not given) | 99.4% (active)
17 | COc1cc(CN(C)Cc2nc3cc(C(F)(F)F)ccc3c(=O)[nH]2)ccc1OC(F)F | 8.36% (inactive)
18 | COc1cc(C(=O)NCc2ccc(-n3cccc3)cc2)cc(OC)c1OC | 23% (inactive)
19 | Cn1c(SCC(=O)OC2CCCCC2)nnc1-c1ccc(S(=O)(=O)N2CCCC2)cc1 | -0.74% (inactive)
20 | Cc1nc2ccccc2n1CC(=O)N/N=C/c1cccnc1 | -4.45% (inactive)

Row | Compound | inhibition
21 | O=C(c1ccccc1)N1CCN(C(=O)N2CCCCC2)CC1 | 27.4% (inactive)
22 | CCOc1ccc(S(=O)(=O)Nc2ccncc2)c(C)c1C | -6% (inactive)
23 | C=CCc1cccc2cc(C(=O)Nc3ccc(NC(C)=O)cc3)c(=O)oc12 | -6.83% (inactive)
24 | O=C(NCc1cccs1)c1cc(-c2ccccn2)nc2ccc(Br)cc12 | -5.05% (inactive)
25 | CCNS(=O)(=O)c1ccc(NC(=O)Nc2cccc(C(F)(F)F)c2)cc1 | 31.4% (inactive)
26 | Cc1cccc(NC(=S)N2CCC(c3nc4ccccc4s3)CC2)c1 | -0.22% (inactive)
27 | O=C(Nc1ccc2cn[nH]c2c1)c1ccc(S(=O)(=O)N2CCOCC2)cc1 | -3.16% (inactive)
28 | O=C(OCC(=O)N1CCOCC1)c1ccc(N2CCOCC2)c([N+](=O)[O-])c1 | 0.36% (inactive)
29 | O=C(COc1ccc(NC(=O)c2ccccc2[N+](=O)[O-])cc1)c1ccc(F)cc1 | -3.68% (inactive)
30 | Cc1ccccc1OCCC(=O)OCC(=O)NC(C)c1ccccc1 (stereo not given) | 1.48% (inactive)
31 | CCCc1[nH]nc2c1C(C1CC=CCC1)C(C#N)=C(N)O2 (stereo not given) | 66.6% (active)
32 | Cc1ccc(N=Nc2c(C)[nH]n(-c3ccccc3)c2=O)cc1 | -5.3% (inactive)
33 | CCOC(=O)C(NC(C)=O)C(=O)Nc1ccc(OC)cc1 (stereo not given) | -2% (inactive)
34 | Cc1cc2ccccn2c1C(=O)c1cccc(S(=O)(=O)N2CCOCC2)c1 | 15.2% (inactive)
35 | Cc1c(Cl)c([N+](=O)[O-])nn1CCCC(=O)Nc1cc(Cl)ccc1Cl | 0.47% (inactive)
36 | CCOc1ccc(NC(=O)CCC(=O)n2nc(C)cc2C)cc1 | -2.57% (inactive)
37 | O=C(CCCn1c(=O)c2sccc2n(CC(=O)NCC2CCCO2)c1=O)NCc1ccco1 (stereo not given) | -8.29% (inactive)
38 | Cc1ccc(S(=O)(=O)N2CCN(S(=O)(=O)N3CCOCC3)CC2)cc1 | -6.92% (inactive)
39 | COc1cc(C(=O)N2CCN(C/C=C/c3ccccc3)CC2)cc(OC)c1C | 54.7% (active)
40 | COC(=O)c1ccc(Oc2nc(Nc3ccc(F)cc3)nc(N3CCCC3)n2)cc1 | 2.39% (inactive)

Row | Compound | inhibition
41 | N=C1C(c2nc3ccccc3s2)=C(O)CN1NC(=O)c1ccc([N+](=O)[O-])cc1 | -3.94% (inactive)
42 | Cc1ccc(C)c(NC(=O)CCC(=O)N/N=C2/CC(=O)CC(C)(C)C2)c1 | -2.4% (inactive)
43 | CCn1c(SCC(=O)Nc2nccs2)nnc1-c1ccco1 | 0.22% (inactive)
44 | Cc1cccc(-n2c(Cc3cc(=O)[nH]c(=O)[nH]3)nnc2SCC(=O)Nc2cccc(C(F)(F)F)c2)c1 | -1.75% (inactive)
45 | COc1ccc(CNC(=O)CN(Cc2ccc(Cl)cc2)S(C)(=O)=O)cc1 | 57.5% (active)
46 | Cc1ccc(/C=N/NC(=O)C2=NNC(c3ccccc3)(c3ccccc3)C2)c(O)c1 | 100% (active)
47 | CCN(CC)CC1(O)CCN(C(=O)c2ccc(Cl)c(Cl)c2)CC1 | 99.6% (active)
48 | CCOc1cc(N2CCOCC2)c(OCC)cc1NC(=O)C1=NN(c2cccc(C)c2)C(=O)CC1 | 13.6% (inactive)
49 | Cc1ccc(OCC(=O)Nc2ccccc2Sc2ccc(Cl)cc2)c([N+](=O)[O-])n1 | 7.6% (inactive)
50 | Cc1cc(C)c2nc(-c3cccnc3)cc(C(=O)Nc3ccc(S(=O)(=O)Nc4onc(C)c4C)cc3)c2c1 | -3.47% (inactive)
51 | Cc1ccc(S(=O)(=O)N(CC(=O)NN=C2CCN(C)CC2)c2ccc(F)cc2)cc1 | -0.06% (inactive)
52 | O=C(NCC1CCCO1)C1CCN(C2CCN(C(=O)C3CCCCC3)CC2)CC1 (stereo not given) | -2.22% (inactive)
53 | c1ccc2[nH]c(-c3nc4ccccc4[nH]3)nc2c1 | 33.9% (inactive)
54 | Cc1ccc(CN2CCN(Cc3cn(C)nc3-c3ccccc3)CC2CCO)o1 (stereo not given) | -3.67% (inactive)
55 | CN(C)N(C)C(=O)C(O)(c1ccccc1)c1ccccc1 | -4.98% (inactive)
56 | C=CCC(C(=O)c1ccccc1)[N+](C)(C)CC=C (stereo not given) | -3.06% (inactive)
57 | Cc1noc(/C=C/c2ccco2)c1S(=O)(=O)N1CCC(C(=O)Nc2ccc(Cl)cn2)CC1 | 74.5% (active)
58 | COc1ccc(/C(=N\O)c2nccc3cc(OC)c(OC)cc23)cc1OC | 3.01% (inactive)
59 | CC(NC(=O)Nc1ccccc1)C(c1cccs1)N1CCN(c2ccccc2)CC1 (stereo not given) | -1.95% (inactive)
60 | Cc1ccc(-c2cc(C(=O)N3CCc4ccccc4C3)no2)cc1 | -3.45% (inactive)
